Source: the supplement of paper PMC11732987, “Enantioselective OTUD7B fragment discovery through chemoproteomics screening and high-throughput optimisation” (Communications Chemistry, 2025)

Target: COPS5 (UniProt Q92905)
Assay: log2 ratio of Biotin-Ahx-Ub-VS probe labelling (fragment/DMSO); higher = less target engagement (more negative = stronger competition), active = hit call of the paper (q ≤ 0.05, log2 ratio ≤ -1)
Settings: compound concentration: 200 uM; treatment time: 3 h
Method: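 Competitive ABPP in HEK293T cell lysate. Lysates were treated with each chloroacetamide fragment at 200 µM for 3 h, then with Biotin-Ahx-Ub-VS (0.5 µM, 1 h), NeutrAvidin-enriched and analysed by diaPASEF LC-MS/MS. Protein LFQ was median-normalised; average log2 ratio is fragment/DMSO from an unpaired t-test (n=3 treated, n=44 DMSO). Hits: q ≤ 0.05, log2 ratio ≤ -1, unique peptides ≥ 2.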

Chain of COPS5 (Q92905 whole entry, looked up, the tested form may be a part): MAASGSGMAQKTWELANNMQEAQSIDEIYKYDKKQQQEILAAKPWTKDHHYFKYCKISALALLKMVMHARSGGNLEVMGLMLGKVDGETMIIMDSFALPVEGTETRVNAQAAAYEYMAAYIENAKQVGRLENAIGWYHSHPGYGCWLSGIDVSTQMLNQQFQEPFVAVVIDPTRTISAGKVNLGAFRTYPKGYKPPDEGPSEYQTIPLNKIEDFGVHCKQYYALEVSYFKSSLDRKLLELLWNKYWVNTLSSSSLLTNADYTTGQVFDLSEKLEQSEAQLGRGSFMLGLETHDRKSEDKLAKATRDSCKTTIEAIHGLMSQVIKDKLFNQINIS

log2 ratio of Biotin-Ahx-Ub-VS probe labelling, inactive:
O=C(CCl)N1CCOCCC1c1ccccc1 (stereo not given) -0.0175
O=C(CCl)N1CCCCC12CCOCC2 0.0647
Cc1ccc(CNC(=O)CCl)nc1C.Cl 0.0421
Cl.O=C(CCl)N1CCC(n2nc3ccccc3n2)CC1 -0.532
Cc1ccc2nnc(CNC(=O)CCl)n2c1 -0.118
Cc1cccc(NC(=O)CCl)c1C -0.347
CN(C)C(=O)c1ccc(CNC(=O)CCl)cc1 0.0838
Cc1cccc(C)c1NC(=O)CCl 0.194
NC(=O)C(Cc1ccccc1)NC(=O)CCl (stereo not given) 0.0263
O=C(CCl)N[C@H]1CCS(=O)(=O)c2ccccc21 -0.0992
Cc1cnc2[nH]cc(CCNC(=O)CCl)c2c1 0.199
O=C(CCl)NCc1ccc(N2CCOCC2)nc1 0.0899
O=C(CCl)Nc1ccccc1C(F)(F)F 0.00522
CC(NC(=O)CCl)c1csc(-c2ccccc2)n1.Cl (stereo not given) -0.00417
O=C(CCl)N1CCc2sccc2C1 -0.455
O=C(CCl)N1CCC(S(=O)(=O)c2ccc(F)cc2)CC1 -0.0227
Cl.O=C(CCl)N1CCn2cncc2C1 -0.298
O=C(CCl)NC1CCCCNC1=O (stereo not given) 0.0739
O=C(CCl)Nc1cc2c(cc1Cl)OCCCO2 -0.0643
O=C(CCl)N1CCN(c2nc3ccccc3o2)CC1 -0.251
Cc1nc(-c2cccc(NC(=O)CCl)c2)cs1 -0.0825
Cl.Cn1nccc1C(NC(=O)CCl)c1ccccc1 (stereo not given) 0.313
Cc1ccc(CN(C)C(=O)CCl)o1 0.0171
Cc1ccc(CC(CO)CNC(=O)CCl)cc1 (stereo not given) 0.0248
O=C(CCl)NCCc1ccc(F)cc1 0.0919
Cc1nc(CN2CCN(C(=O)CCl)CC2)cs1 -0.305
O=C(CCl)Nc1nnc(CC(F)(F)F)o1 0.149
CC(NC(=O)CCl)c1cccc2ccccc12 (stereo not given) 0.127
COc1ccccc1C(C)NC(=O)CCl (stereo not given) 0.247
O=C(CCl)Nc1ccc2c(c1)OC(F)(F)O2 -0.156
COCC1C=CCCN1C(=O)CCl (stereo not given) -0.00365
O=C(CCl)Nc1cccc(NC(=O)c2ccccc2)c1 -0.238
CNC(=O)C1CCN(C(=O)CCl)CC1 0.16
NC(=O)C1CCCN(C(=O)CCl)C1 (stereo not given) 0.0012
O=C(CCl)N(Cc1ccsc1)C1CC1 0.054
O=C(CCl)N1CCOC(c2cccc(F)c2)C1 (stereo not given) -0.0425
O=C(CCl)Nc1cccc2ncccc12 0.251
Cc1ncsc1CCNC(=O)CCl 0.936
Cl.O=C(CCl)NCc1ccnc(Oc2ccccc2F)c1 0.031
Cc1cc(CC(C)NC(=O)CCl)n[nH]1 (stereo not given) 0.0799
